{"source": "PubChem BioAssay (NCATS)", "note": "Results filed as inconclusive are left out. Where a call stands in place of a potency, no number is given. Activity calls are given as the source filed them. The call rests on the fitted dose curve; in most records, active means well fitted inhibition curve with a large enough effect; inconclusive means small, poorly fitted or top-dose-only effect; inactive means flat fitted curve, though single readings scatter. Potency means the concentration at half of the fitted maximal effect.", "data": [{"biological_target": "Dual specificity protein kinase CLK4 (Homo sapiens) (UniProt Q9HAZ1)", "sequence (Q9HAZ1 whole entry, looked up)": "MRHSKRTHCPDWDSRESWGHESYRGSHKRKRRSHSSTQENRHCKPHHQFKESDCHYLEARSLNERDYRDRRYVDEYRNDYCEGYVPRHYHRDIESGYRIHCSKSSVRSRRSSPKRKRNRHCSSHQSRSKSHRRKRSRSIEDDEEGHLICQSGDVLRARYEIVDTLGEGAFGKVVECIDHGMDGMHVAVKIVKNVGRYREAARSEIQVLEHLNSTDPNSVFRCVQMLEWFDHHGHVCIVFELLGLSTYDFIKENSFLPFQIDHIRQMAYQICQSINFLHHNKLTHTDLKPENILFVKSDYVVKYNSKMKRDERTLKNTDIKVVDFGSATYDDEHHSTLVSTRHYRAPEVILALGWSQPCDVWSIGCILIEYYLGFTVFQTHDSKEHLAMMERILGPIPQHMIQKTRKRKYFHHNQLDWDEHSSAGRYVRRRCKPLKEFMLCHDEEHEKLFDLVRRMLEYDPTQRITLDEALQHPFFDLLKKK", "assay": "qHTS Assay for Inhibitors of CDC-like Kinase 4 (Kinase-Glo Assay) (AID 1770); further: nearly all actives have a fitted effect of over 65% in size", "conditions": "recombinant Clk4, Kinase-Glo ATP depletion luminescence; series mostly up to 66.7 µM", "description": "NIH Molecular Libraries Probe Production Centers Network [MLPCN] NIH Chemical Genomics Center [NCGC] MLPCN Grant: 1R03MH084827-01 Assay Submitter (PI): Tom Misteli NCGC Assay Overview: Clk4 (Invitrogen, cat# PV3839) was assayed using ATP and the RS repeat peptide (AnaSpec cat # 61722) as substrates. Following the Clk4 reaction, the remaining ATP levels were detected using Promega Kinase-Glo technology wherein the remaining ATP from the kinase reaction is detected using Ultra-Glo luciferase and D-luciferin which generates a bioluminescence signal from the ATP. The positive control for the assay was TG003 (Sigma-Aldrich, cat# 300801-52-9) which has been described as an inhibitor of Clk 4[1].\nNCGC Assay Protocol Summary: Two uL/well of substrate-buffer solution (100 uM RS peptide, 1 uM ATP, 25 mM Tris pH7.5, 10 mM MgCl2, 0.5 mM EGTA, 2.5 mM DTT, 0.01% Triton X-100 final concentration) was dispensed into 1536-well, assay plates (Greiner, solid white medium-binding plates) with Aurora Discovery BioRAPTR Flying Reagent Dispenser (FRD; Beckton-Dickenson). Using a Kalypsys pin tool equipped with a 1536-pin tool, 23 nL of compound solution was transferred to the assay plate. One uL/ well Clk4-buffer solution (25 nM Clk4, 25 mM Tris pH 7.5, 10 mM MgCl2, 0.5 mM EGTA, 2.5 mM DTT, 0.01% Triton X-100, final concentrations) was then added using the FRD yielding a total kinase reaction volume of 3 uL/ well. After 4.5 hours of room temperature incubation, 3 uL Kinase-Glo reagent was added for a final assay volume of 6 uL/ well. Luminescence was detected with the ViewLux plate reader (Perkin Elmer, Waltham, MA) after 5 min incubation using a 5 second exposure time and 2x binning.", "values": [{"smiles": "O=c1c(-c2ccc(Cl)cc2)nc2cnc(N3CCOCC3)nc2n1Cc1ccc(F)cc1", "Potency": "inactive"}, {"smiles": "COc1ncc2nc(-c3cn(C)c4ccccc34)c(=O)n(CCC#N)c2n1", "Potency": "inactive"}, {"smiles": "COc1cccc(Cn2c(=O)c(-c3ccccc3)nc3cnc(N4CCN(C)CC4)nc32)c1", "Potency": "inactive"}, {"smiles": "CN(C)c1ncc2nc(-c3cccs3)c(=O)n(C)c2n1", "Potency": "inactive"}, {"smiles": "Clc1ccccc1-c1cc(NCCN2CCOCC2)ncn1", "Potency": "inactive"}, {"smiles": "COCCNc1ncnc2ccc(-c3c(C)noc3C)cc12", "Potency": "3.98 µM (active)"}, {"smiles": "N#Cc1cccc(-c2cncnc2NCc2ccccc2)c1", "Potency": "inactive"}, {"smiles": "COCCn1c(=O)c(-c2cccs2)nc2cnc(N3CCOCC3)nc21", "Potency": "inactive"}, {"smiles": "CCNc1ncc2nc(-c3ccc(OC)cc3)c(=O)n(CCc3ccccc3)c2n1", "Potency": "inactive"}, {"smiles": "CCNc1ncc2nc(-c3cccs3)c(=O)n(Cc3cccs3)c2n1", "Potency": "inactive"}, {"smiles": "COc1ccc(CNc2nc(-c3cccc(NS(C)(=O)=O)c3)nc3ccccc23)c(OC)c1", "Potency": "inactive"}, {"smiles": "COc1ccc(-n2c(=O)c(-c3ccc(F)cc3)nc3cncnc32)cc1", "Potency": "inactive"}, {"smiles": "Cn1c(=O)c(-c2ccc(F)cc2)nc2cnc(N3CCOCC3)nc21", "Potency": "inactive"}, {"smiles": "CCNc1ncc2nc(-c3cccc(C#N)c3)c(=O)n(Cc3cccc(OC)c3)c2n1", "Potency": "inactive"}, {"smiles": "O=c1c(-c2cccc(Cl)c2)nc2cncnc2n1-c1ccccc1", "Potency": "inactive"}, {"smiles": "Cc1noc(C)c1-c1nc(Nc2ccc(F)cc2)c2ccccc2n1", "Potency": "inactive"}, {"smiles": "COc1ncc2nc(-c3cn(C)c4ccccc34)c(=O)n(CCc3ccccc3)c2n1", "Potency": "inactive"}, {"smiles": "O=c1c(-c2ccc(F)cc2)nc2cncnc2n1Cc1ccccc1", "Potency": "inactive"}, {"smiles": "COc1ccccc1CNc1cc(-c2ccccc2Cl)ncn1", "Potency": "25.1 µM (active)"}, {"smiles": "COc1ccc2[nH]cc(CCNc3cc(-c4ccccc4Cl)ncn3)c2c1", "Potency": "12.6 µM (active)"}, {"smiles": "COc1cccc(-c2ccc3ncnc(N4CCOCC4)c3c2)c1", "Potency": "1.41 µM (active)"}, {"smiles": "CCNc1ncc2nc(-c3cc(F)cc(F)c3)c(=O)n(CCOC)c2n1", "Potency": "inactive"}, {"smiles": "Cc1ccccc1-c1ccc2ncnc(N(C)Cc3ccco3)c2c1", "Potency": "14.1 µM (active)"}, {"smiles": "Cn1c(=O)c(-c2ccc(Cl)cc2)nc2cnc(OCc3ccccc3)nc21", "Potency": "inactive"}, {"smiles": "Cc1nc2cnc(N3CCN(C)CC3)nc2n(C[C@H]2CCCO2)c1=O", "Potency": "inactive"}, {"smiles": "O=c1c(CCc2ccccc2)nc2cnc(N3CCOCC3)nc2n1C1CC1", "Potency": "inactive"}, {"smiles": "COc1ccc(-n2c(=O)c(C)nc3cnc(N4CCOCC4)nc32)cc1", "Potency": "inactive"}, {"smiles": "CCNc1ncc2nc(CCc3ccccc3)c(=O)n(C[C@H]3CCCO3)c2n1", "Potency": "inactive"}, {"smiles": "Cn1c(=O)c(-c2ccc(F)cc2)nc2cnc(OCc3ccccc3)nc21", "Potency": "inactive"}, {"smiles": "Cc1noc(C)c1-c1ccc2ncnc(N3CCOCC3)c2c1", "Potency": "12.6 µM (active)"}, {"smiles": "Cc1noc(C)c1-c1nc(Nc2ccccc2)c2ccccc2n1", "Potency": "inactive"}, {"smiles": "CN(Cc1ccco1)c1ncncc1-c1ccccc1C(F)(F)F", "Potency": "inactive"}, {"smiles": "CN(Cc1ccco1)c1cc(-c2ccccc2C(F)(F)F)ncn1", "Potency": "inactive"}, {"smiles": "CN(Cc1ccco1)c1nc(-c2ccoc2)nc2ccccc12", "Potency": "inactive"}, {"smiles": "Cc1ccccc1-c1ccc2ncnc(NCc3cccs3)c2c1", "Potency": "3.98 µM (active)"}, {"smiles": "COc1cccc(Nc2ncc3nc(CCc4ccccc4)c(=O)n(Cc4cccs4)c3n2)c1", "Potency": "inactive"}, {"smiles": "O=c1c(-c2ccc(Cl)cc2)nc2cnc(N3CCNCC3)nc2n1CCc1ccccc1", "Potency": "inactive"}, {"smiles": "COc1ccccc1CNc1ccnc(-c2ccccc2OC)n1", "Potency": "inactive"}, {"smiles": "CCNc1ncc2nc(CCc3ccccc3)c(=O)n(Cc3ccc(F)cc3)c2n1", "Potency": "inactive"}, {"smiles": "CN1CCN(c2ncncc2-c2ccccc2Cl)CC1", "Potency": "inactive"}]}]}
